GPR7 antagonist: antagonists of human GPR7 (neuropeptides B/W receptor 1); 290,000 compounds, 1.1% hits; AID 1861; GPR7-expressing cells, fluorescence antagonist assay; P48145; inhibition, % at 4.4 µM; in the data active means inhibition above about 16%, passing the limit was not always enough;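 further: cells stimulated with the agonist NPW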
ANO1 activ: mouse TMEM16A channel activation, primary screen; HEK293 TMEM16A/YFP-H148Q/I152L, iodide quench fluorescence; active compounds read low; Q8BHY3; B-score at 10 µM; AID 623877; 340,000 compounds, 0.3% hits;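 active means fluorescence-ratio B-score plate-corrected deviation score at least 3 library SD below zero, with starting fluorescence score within 5 deviations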;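 further: channel opened by trigger with iodide after compound preincubation; score built on the fluorescence ratio of max minus min over baseline; more negative score means more quench and so TMEM16A activation or potentiation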
ANO1 block: inhibitors of mouse TMEM16A calcium-activated chloride channel; normalized B-score (activity score, 25-100; higher = stronger inhibition) at 10 µM; 310,000 compounds, 1.2% hits; AID 588511; Q8BHY3; HEK293 TMEM16A/YFP iodide influx fluorescence, ionomycin;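 active means ratio plate-corrected score three or more library SD toward inhibition, starting fluorescence score within five deviations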;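 further: score derived from kinetic fluorescence span divided by baseline fluorescence per well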
CHT inh: inhibitors of human choline transporter CHT. CHT-expressing cells, membrane potential dye, choline response; active compounds read low. B-score at 10 µM. 310,000 compounds, 0.86% hits. Q9GZV3. AID 488975;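 active means B-score over 3 SD under the library average, and starting fluorescence ratio not unusually high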;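 further: choline stimulus applied at its EC90 after an EC20 pre-addition; B-score computed on integrated fluorescence ratio after choline addition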
Target sequence (Q9GZV3 whole entry, looked up): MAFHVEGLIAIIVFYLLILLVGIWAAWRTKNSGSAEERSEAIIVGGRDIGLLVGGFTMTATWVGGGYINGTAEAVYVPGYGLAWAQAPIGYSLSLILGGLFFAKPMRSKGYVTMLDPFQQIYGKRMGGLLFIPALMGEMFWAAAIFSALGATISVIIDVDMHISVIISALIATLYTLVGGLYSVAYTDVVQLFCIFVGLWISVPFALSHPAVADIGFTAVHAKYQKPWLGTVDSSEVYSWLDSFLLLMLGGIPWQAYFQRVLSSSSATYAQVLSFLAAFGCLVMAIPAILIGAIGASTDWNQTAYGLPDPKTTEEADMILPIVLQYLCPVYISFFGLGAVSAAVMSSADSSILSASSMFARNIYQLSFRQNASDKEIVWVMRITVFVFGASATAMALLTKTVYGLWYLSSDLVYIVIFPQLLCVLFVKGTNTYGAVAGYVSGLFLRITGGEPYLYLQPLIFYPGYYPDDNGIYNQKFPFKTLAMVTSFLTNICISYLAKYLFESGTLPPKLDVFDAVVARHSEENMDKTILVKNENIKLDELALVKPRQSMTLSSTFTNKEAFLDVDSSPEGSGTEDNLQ
Kir21 block: blocks the mouse Kir2.1 inward-rectifier potassium channel. P35561. HEK293-Kir2.1, FluxOR thallium flux fluorescence; active compounds read low. B-score at 10 µM. 310,000 compounds, 0.85% hits. AID 1672;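 active means fluorescence ratio B-score at or below minus 3 SD of library scores, with starting-brightness B-score within 2 SD, cut at about -4.2 in these data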;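 further: channel flux triggered by added potassium and thallium sulfate stimulus; B-score of peak minus minimum fluorescence over baseline after thallium stimulus; more negative B-score means stronger Kir2.1 block with less thallium influx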
CHT allo act: human CHT allosteric activation. Q9GZV3. 310,000 compounds, 0.49% hits. CHT-expressing cells, membrane potential dye, choline EC20; active compounds read high; LV-AA mutant CHT in HEK293 cells. B-score at 10 µM;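 active means initial fluorescence not abnormally high and integrated response B-score, plate-corrected, over 3 SD above library mean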
GPR7 antag conf: human GPR7 antagonism, confirmation assay; shares compounds with GPR7 antagonist; inhibition, % at 4.4 µM; AID 1952; GPR7-expressing cells, calcium fluorescence antagonist mode; 2,400 compounds, 52% hits; in the data active means inhibition above about 24%;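 further: stimulated with the GPR7 agonist NPW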
MCHR1 antag: MCHR1 (human) antagonism in GPR7 counter-screen; AID 2148; shares compounds with GPR7 antagonist; 2,400 compounds, 62% hits; MCHR1-expressing cells, fluorescence antagonist assay; inhibition, % at 4.4 µM; in the data active means inhibition above about 22%
CHT block conf: human CHT inhibition, confirmatory screen. CHT-expressing cells, choline membrane potential dye; LV-to-AA substituted CHT, HEK293 cells. shares compounds with CHT inh. CHT activity remaining % of control (active compounds read low), % at 10 µM. 2,400 compounds, 70% hits;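 active means choline transporter activity left, mean of duplicates at 10 µM, below buffer-only control mean minus 3 SD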;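 further: depolarization triggered by choline at its EC90 following an EC20 pre-addition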
HEK293 MPD ctr: CHT inhibitor counter-screen hit in parental HEK293 cells; shares compounds with CHT inh; membrane potential dye, choline response; active = decrease or increase beyond buffer ±3SD; membrane potential ratio readout (active if shifted either direction beyond buffer ±3SD; no single direction) at 10 µM; 2,400 compounds, 4% hits; AID 493222;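 further: parental cells lack the transporter so any hit is non-specific; ratio is peak minus trough fluorescence over baseline after EC90 choline challenge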
CHT act confirm: confirmation of human choline transporter (CHT) activators. 2,500 compounds, 91% hits. activation, % at 10 µM. CHT-expressing cells, membrane potential dye fluorescence (FDSS); % of choline EC20–EC90 response window; HEK293 expressing CHT LV-AA mutant; choline added at its EC20. shares compounds with CHT allo act;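 active means primary screen active, with duplicate mean activation above negative control mean plus 3 SD, cut at about 11% in these data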
HEK293 MP dye: counter-screen for CHT activators: effect in parental HEK293 cells. shares compounds with CHT allo act. membrane potential dye fluorescence (FDSS); measured after EC20 choline addition. ratio readout change at 10 µM, hits read low. 2,500 compounds, 62% hits. AID 623908;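 active means duplicate-averaged ratio beyond 3 SD from buffer wells, up or down, though filed actives are nearly all decreases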
Of the large screens only hits and unclear results are named; the others gave an inactive call (follow-up assays come after a bar, where shown). Only some compounds are listed: those with a hit (about 3.7% of all), similar ones and a draw of the others.

O=C(c1ccco1)N1CCC(c2nc(-c3ccccc3Cl)no2)CC1	GPR7 antagonist 28, CHT inh -5.7 | GPR7 antag conf inactive | MCHR1 antag inactive | CHT block conf inactive | HEK293 MPD ctr inactive
Cc1cc(C(=O)N2CCC(Cc3ccccc3)CC2)c(C)o1	GPR7 antagonist 28 | GPR7 antag conf 27 | MCHR1 antag 33
CC(C)CC[n+]1ccccc1/C=C/c1ccc(N(C)C)cc1	GPR7 antagonist 76, CHT allo act 12 | GPR7 antag conf 78 | MCHR1 antag 72 | CHT act confirm 60 | HEK293 MP dye inactive
O=C1CC2(CCN(C(=O)c3ccc(F)cc3)CC2)Oc2ccccc21	none (no result: GPR7 antagonist)
CCCC(=O)Nc1nc(-c2ccc(OC)cc2)cs1	GPR7 antagonist 22 | GPR7 antag conf 24 | MCHR1 antag 36
COc1ccccc1C(=O)Nc1c(C(=O)N(CCN(C)C)Cc2ccco2)oc2ccccc12	GPR7 antagonist 29 | GPR7 antag conf 48 | MCHR1 antag 62
CN(Cc1ccccc1)S(=O)(=O)CCNC(=O)c1ccc2c(c1)OCO2	none (no result: GPR7 antagonist)
CCOc1ccc(NC(=S)N2CCn3c(nc4ccccc43)C2)cc1	none (no result: ANO1 activ)
CCOC(=O)c1c(-c2cccc([N+](=O)[O-])c2)csc1N	none
NC(=O)CSc1nnc(CSc2ncccn2)n1-c1ccccc1	none
COc1ccc(S(=O)(=O)N2CCCCCC2)cc1NC(C)C(=O)Nc1ccc(NC(C)=O)cc1 (stereo not given)	none (no result: GPR7 antagonist, ANO1 block, CHT inh, Kir21 block, CHT allo act)
CC1CCCCN1C(=O)COC(=O)c1ccc(=O)n(Cc2ccccc2)n1 (stereo not given)	none (no result: GPR7 antagonist)
COc1ccc(OC)c(NC(=O)CSc2nnc3ccc(-c4ccccn4)nn23)c1	none (no result: GPR7 antagonist)
CCOC(=O)N1CCC(N2Cc3cccc(C(=O)Nc4ccc(N(CC)CC)cc4C)c3C2=O)CC1	none
CN1C(C(=O)N2CCc3ccccc3C2)=CC(c2ccc(F)cc2)=NS1(=O)=O	GPR7 antagonist 30, CHT allo act 6.7 | GPR7 antag conf inactive | MCHR1 antag 25 | CHT act confirm 13 | HEK293 MP dye inactive
CCN(CC(=O)Nc1c(F)cccc1F)C(=O)c1cc(S(=O)(=O)N(CC)CC)ccc1N1CCCCC1	GPR7 antagonist 29 | GPR7 antag conf 32 | MCHR1 antag 26
CNC(=O)c1ccccc1NC(=O)C1CC(=O)N(C(C)C)C1 (stereo not given)	none
O=C(O)c1ccc(NC2=C(Cl)C(=O)c3ccccc3C2=O)cc1	GPR7 antagonist 50, ANO1 block 100, CHT inh -10, Kir21 block -9.1 | GPR7 antag conf inactive | MCHR1 antag 35 | CHT block conf 32% | HEK293 MPD ctr inactive
CCC(C)(C)NC(=O)C(c1sccc1C)N(Cc1ccco1)C(=O)c1csnn1 (stereo not given)	none
COc1ccc(OCC(O)Cn2c(=N)n(Cc3ccccc3)c3ccccc32)cc1 (stereo not given)	GPR7 antagonist 38, CHT inh -5.3, Kir21 block -7.3 | GPR7 antag conf 31 | MCHR1 antag 57 | CHT block conf 31% | HEK293 MPD ctr inactive
Cc1cccn2c(CN3CCNC(=O)CC3)c(C(=O)N(C)CCc3ccccc3)nc12	none | CHT act confirm inactive | HEK293 MP dye inactive
Cc1ccc(OCc2nc(C#N)c(N3CCN(Cc4ccccc4)CC3)o2)cc1	GPR7 antagonist 43, CHT allo act 11 | GPR7 antag conf 44 | MCHR1 antag 51 | CHT act confirm 33 | HEK293 MP dye inactive
O=C(COC(=O)c1cc(S(=O)(=O)N2CCCC2)ccc1O)Nc1ccc(S(=O)(=O)N2CCOCC2)cc1	none
O=C(Nc1ccnc(-c2ccncc2)n1)c1ccc(Cl)cc1	none
Cc1ccc(NC(=O)C2CSC3(C)CCC(=O)N23)cc1S(=O)(=O)N1CCOCC1 (stereo not given)	none (no result: GPR7 antagonist, ANO1 block, CHT inh, Kir21 block, CHT allo act)
Nc1nonc1C(=O)NCCNCc1ccccc1OCc1ccccc1F	GPR7 antagonist 29, CHT allo act 6.3 | GPR7 antag conf 36 | MCHR1 antag 33 | CHT act confirm 16 | HEK293 MP dye inactive
COc1cccc(N2CCc3c(C)nc4ccc(Cl)cc4c32)c1	GPR7 antagonist 36, Kir21 block -14 | GPR7 antag conf 33 | MCHR1 antag 34 | CHT act confirm 42 | HEK293 MP dye -29
CCCCNC(=NCc1cccc(C(F)(F)F)c1)Nc1ccccc1	GPR7 antagonist 44, CHT allo act 12 | GPR7 antag conf 49 | MCHR1 antag 31 | CHT act confirm 18 | HEK293 MP dye inactive
COc1ccc(Cl)cc1NC(=O)CSc1sc2c(O)cc(=O)[nH]c2c1C#N	none
CN1CCCN(C(=O)c2cc(-c3ccc(Cl)c(Cl)c3Cl)nc3ccccc23)CC1	GPR7 antagonist 21, CHT inh -8, Kir21 block -4.8 | GPR7 antag conf 31 | MCHR1 antag 39 | CHT block conf inactive | HEK293 MPD ctr inactive
Cc1cc(OCCn2ccnc2)cc(C)c1Cl	none
O=C(c1ccc(F)cc1)N(NC(=O)C(O)(c1ccccc1)c1ccccc1)c1ccccc1	GPR7 antagonist 37 | GPR7 antag conf 46 | MCHR1 antag 31

Screening results as filed in PubChem.
